“And” between values parts separate entries of the source, which are not always exact repeats. Equal entries are not always repeated. The source made the active and inactive calls. How the calls were made is not given here.

The experiment deals with Aerobactin synthetase IucA (Klebsiella pneumoniae hvKP1). In words: IucA enzyme inhibition, primary screen, biochemical, Spectrum library (AID 1346200).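 Further: 100% = wells without compound and 0% = wells lacking enzyme.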 As to conditions: malachite green pyrophosphate, A620, at 8 µM, hits give low values.
`O=C(/C=C/C=C/c1ccc2c(c1)OCO2)N1CCCCC1`: the activity remaining was 104% (inactive). The result for `CCOC(=O)c1ccc(N)cc1` reads 113% (inactive). With `CC(=O)Nc1ccc(S(=O)(=O)c2ccc(NC(C)=O)cc2)cc1`, the activity remaining is 110% (inactive). On to `CN1CCC[C@H]1c1cccnc1`, for which the activity remaining is 117% (inactive). Consider `COc1ccc2c(c1)OCC(Cc1ccc(OC)c(O)c1)C2=O` (stereo not given), for which the activity remaining was 115% (inactive). For the molecule `CC(=O)O[C@@H]1CC2C(C)(C)CCC(=O)[C@]2(C)C2CC[C@@]3(C)[C@H](c4ccoc4)OC(=O)C4OC43[C@@]21C` (stereo not given in full), the activity remaining is 113% (inactive). The result for `CC(=O)Oc1ccccc1C(=O)Oc1ccccc1C(=O)O` reads 97.5% (inactive). As for `Cc1cc(O)c(C)c(O)c1C(=O)O`, the activity remaining is 121% (inactive). For `NC(=O)c1ccc[n+]([C@@H]2O[C@H](COP(=O)([O-])OP(=O)(O)OC[C@H]3O[C@@H](n4cnc5c(N)ncnc54)[C@H](OP(=O)(O)O)[C@@H]3O)[C@@H](O)[C@H]2O)c1`, the activity remaining was 101% (inactive). As for `C=C(C)[C@@H]1CC[C@]2(CO)CC[C@]3(C)[C@H](CCC4[C@@]5(C)CC[C@H](O)C(C)(C)C5CC[C@]43C)C12` (stereo not given in full), the activity remaining was 93.4% (inactive). As to `COc1ccc(CCN(C)CCCC(C#N)(c2ccc(OC)c(OC)c2)C(C)C)cc1OC` (stereo not given), the activity remaining is 97.5% (inactive). As to `C[n+]1cccc(C(=O)[O-])c1`, the activity remaining is 92.7% (inactive). As for `OCc1c[nH]c2ccccc12`, the activity remaining is 118% (inactive).

Turning to `CC[C@H]1OC(=O)[C@H](C)[C@@H](O[C@H]2C[C@@](C)(OC)[C@@H](O)[C@H](C)O2)[C@H](C)[C@@H](O[C@@H]2O[C@H](C)C[C@H](N(C)C)[C@H]2O)[C@](C)(OC)C[C@@H](C)C(=O)[C@H](C)[C@@H](O)[C@]1(C)O`, the activity remaining was 119% (inactive). With `O=c1cc(-c2ccccc2)oc2c(O)c(O)ccc12`, the activity remaining was 92.5% (inactive). On to `CC(=O)OCC(=O)[C@@]12OC3(CCCC3)O[C@@H]1CC1C3CCC4=CC(=O)C=C[C@]4(C)[C@@]3(F)[C@@H](O)C[C@@]12C` (stereo not given in full), for which the activity remaining is 90.4% (inactive). Take `COc1cc(C/C=C/c2ccccc2)c(OC)cc1O`: the activity remaining is 113% (inactive). Then `CCC(C)C(=O)OC1[C@@H]2CC3=C4CC(=O)O[C@@H](c5ccoc5)[C@]4(C)CCC3C(C)(C2=O)[C@@H](CC(=O)OC)C1(C)C` (stereo not given in full), with 125% (inactive); and `CN(C)CCC(c1ccc(Br)cc1)c1ccccn1` (stereo not given), with 123% (inactive) and 96.1% (inactive). Turning to `CCc1ccc(CCOc2ccc(CC3SC(=O)NC3=O)cc2)nc1` (stereo not given), the activity remaining is 120% (inactive). With `CC(=O)Oc1c(-c2ccccc2)oc2c(CC=C(C)C)c3c(c(OC(C)=O)c2c1=O)C=CC(C)(C)O3`, the activity remaining was 98.4% (inactive). As to `CC(=O)O[C@H]1CC[C@]2(C)C3=CC(=O)[C@@]4(C)C(C[C@@H]5OC6(OCC(C)CC6Br)[C@@H](C)[C@@H]54)C3CC[C@H]2C1` (stereo not given in full), the activity remaining is 117% (inactive).

Consider `CCCN(CCC)S(=O)(=O)c1ccc(C(=O)O)cc1`, for which the activity remaining was 93.6% (inactive).

Regarding `C=C1C(=O)[C@]23[C@H](O)[C@H]1CC[C@H]2[C@@]12COC3(O)[C@H](O)[C@@H]1C(C)(C)CC[C@@H]2O`, the activity remaining is 98.4% (inactive). In the case of `NCCOB(c1ccccc1)c1ccccc1`, the activity remaining was 97.5% (inactive) and 103% (inactive).
